LDHA inh: qHTS assay for inhibitors of human lactate dehydrogenase. purified LDHA, NADH/diaphorase-resazurin fluorescence; hits give low values. activity change, % (values are at about 110 or 230 µM). actives 0.15% (n = 480,000); in the data active = activity change below about -30%; inconclusive = mostly about -25% to -30%;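 note: plate controls were DMSO wells for no effect and wells without enzyme for full effect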
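Human LDH5 at 2 nM final in Tris HCl pH 7.4 with 0.06 mM NADH and 0.2 mM pyruvate, reacted 5 minutes at room temperature. Remaining NADH coupled via diaphorase/resazurin; resorufin fluorescence read at 0 and 20 minutes, normalized to enzyme-free and DMSO wells.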
Nrf2 block: Nrf2 qHTS screen for inhibitors | Potency, µM (top dose mostly 46 µM), inactives show at the highest dose activity change, negative = inhibition, most hits filed as inhibitors | A549 ARE-Fluc reporter, luciferase luminescence, 18-24 h | AID 504444, 2011 | actives 2.1% (n = 360,000); note: potency is the fitted concentration of half-maximal effect; % is set by controls: 0 for no effect and ±100 for the full control effect; nearly all actives have a fitted effect of over 60% in size
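Reporter: ARE-Fluc in A549. Exposure: 18-24 h, 37 °C, 5% CO2, 5% FBS OPTI-MEM. Readouts: fluorescent cytotoxicity (CellTiter-Fluor), then luminescent Nrf2 signal after BugLite.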
A549 viability: Nrf2 qHTS screen for inhibitors: counterscreen for cytotoxicity; A549 ARE-Fluc cells, CellTiter-Fluor viability, 18-24 h; Potency, µM (series often up to 46 µM), without a hit: top-dose activity change, negative = cytotoxicity, hits mostly inhibitors; actives 0.16% (n = 390,000); AID 504648, 2011; note: potency is the fitted concentration of half-maximal effect; % is set by controls: 0 for no effect and ±100 for the full control effect
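Cytotoxicity counterscreen: CellTiter-Fluor fluorescence was measured in A549 ARE_Fluc cells after 18-24 h of compound exposure in a concentration series. The subsequent BugLite luminescent read reports ARE-luciferase activity.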
Nrf2 activator: qHTS of Nrf2 Activators; AREc32 ARE-luciferase reporter (MCF7-derived line), luminescence, 24 h; Potency, µM (top dose mostly 46.1 µM), inactives show at the highest dose activation, actives largely listed as activators; actives 0.31% (n = 410,000); AID 624171, 2012; note: potency is the fitted concentration of half-maximal effect; % of control where 0% means no effect; nearly all actives have a fitted effect of over 65% in size
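Cells of the AREc32 ARE-luciferase line are plated in OPTI-MEM containing 5% FBS and left overnight at 37 deg C. Compounds are pinned in, incubation continues 24 hr, and firefly luciferase signal is then measured.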
mIDH1 inhibitor: qHTS for Inhibitors of mutant isocitrate dehydrogenase 1 (IDH1): qHTS; actives 0.093% (n = 390,000); AID 602179, 2012; Isocitrate dehydrogenase [NADP] cytoplasmic (Homo sapiens), O75874; Potency, µM (titrated, usually from 76.6 µM), for the others: at the top dose activity change, negative = inhibition, hits mostly inhibitors; IDH1-R132H enzyme, NADPH consumption, diaphorase/resazurin fluorescence; note: potency is the fitted concentration of half-maximal effect; % is set by controls: 0 for no effect and ±100 for the full control effect; nearly all actives have a fitted effect of over 65% in size
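IDH1-R132H (0.5 ug/mL dispensed) in pH 7.5 Tris buffer was preincubated 30 min with compound, then given a substrate mix of 0.016 mM NADPH and 2 mM alpha-KG for 80 min at room temperature; remaining NADPH was read by diaphorase/resazurin fluorescence.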
12-LOX inh: Primary qHTS assay for inhibitors of human arachidonate 12S-lipoxygenase (ALOX12): Round 2. Polyunsaturated fatty acid lipoxygenase ALOX12 (Homo sapiens), P18054. purified 12hLO, xylenol orange hydroperoxide absorbance. Potency, µM (doses to about 108 µM), for the others: at the top dose activity change, negative = inhibition, actives largely listed as inhibitors. actives 1.1% (n = 580,000); note: potency is the fitted concentration of half-maximal effect; % is set by controls: 0 for no effect and ±100 for the full control effect
Target sequence (P18054 whole entry, looked up): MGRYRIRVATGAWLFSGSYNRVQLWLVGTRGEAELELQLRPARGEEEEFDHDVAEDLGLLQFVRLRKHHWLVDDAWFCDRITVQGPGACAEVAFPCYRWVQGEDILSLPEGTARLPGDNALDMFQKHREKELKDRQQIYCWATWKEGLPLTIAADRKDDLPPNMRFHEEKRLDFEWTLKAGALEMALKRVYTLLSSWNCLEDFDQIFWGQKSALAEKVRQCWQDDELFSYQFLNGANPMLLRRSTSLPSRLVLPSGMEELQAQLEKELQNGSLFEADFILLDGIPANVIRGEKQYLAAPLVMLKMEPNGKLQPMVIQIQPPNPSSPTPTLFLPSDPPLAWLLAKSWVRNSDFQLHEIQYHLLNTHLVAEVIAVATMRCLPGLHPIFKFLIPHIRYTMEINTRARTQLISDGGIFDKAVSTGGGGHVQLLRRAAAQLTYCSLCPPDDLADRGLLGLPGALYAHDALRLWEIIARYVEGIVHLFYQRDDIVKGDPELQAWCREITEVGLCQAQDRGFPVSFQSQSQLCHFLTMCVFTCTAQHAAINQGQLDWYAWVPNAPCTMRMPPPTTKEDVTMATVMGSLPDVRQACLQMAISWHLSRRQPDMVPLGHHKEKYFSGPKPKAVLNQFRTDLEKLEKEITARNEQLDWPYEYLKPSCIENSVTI
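Hydroperoxide product was detected by ferrous iron/xylenol orange as the 573 to 405 nm absorbance ratio. Arachidonic acid at 40 uM (final) was turned over for 30 min at room temperature by 150 nM human 12hLO, pH 7.0 Hepes buffer, after 15 min compound preincubation.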
Active calls of the source: *; ! = repeats disagree. Sampled rows, rich in hits. Any-hit rate of the full collection: about 2.7%. Unless noted, calls come from the whole dose curve; as a rule, active = well fitted curve in the direction sought with a large enough effect; inconclusive = small, poorly fitted or top-dose-only effect, or another doubt; inactive = no such curve, though single readings can be large; an effect the other way counts as inactive or inconclusive.

`O=C(NCCO)c1cccc(Nc2nc(-c3ccccc3)c3cc(Cl)ccc3n2)c1` gave LDHA inh 0, Nrf2 block 15µM*, A549 viability -27%, Nrf2 activator 2%, mIDH1 inhibitor 4% and 12-LOX inh -8%.
`C=CCN(CC=C)C(=O)c1cc(-c2ccc(OCC)cc2)nc2ccccc12` gave LDHA inh 2 and 12-LOX inh inconclusive.
Fc1ccc(-c2csc(NCc3ccco3)n2)cc1F was read as LDHA inh -3 and 12-LOX inh inconclusive.
For COc1cc(/C=N/Nc2ccc(S(N)(=O)=O)cc2[N+](=O)[O-])cc(OC)c1O the results were LDHA inh -2, Nrf2 block 24%, A549 viability 1%, Nrf2 activator 7%, mIDH1 inhibitor 3% and 12-LOX inh -24%.
For CCOC(=O)c1c(C)nc2sc3c(=O)n(-c4ccc(C(C)=O)cc4)nnc3c2c1-c1ccc(OC)cc1 the results were LDHA inh -8, Nrf2 block 15µM*, A549 viability -20%, Nrf2 activator 0%, mIDH1 inhibitor -3% and 12-LOX inh 17%.
`Cc1ccc(C(=O)NC(=S)Nc2cccc(NC(=O)c3ccccc3)c2)cc1[N+](=O)[O-]` gave LDHA inh 0, Nrf2 block -22%, A549 viability -2%, Nrf2 activator -1%, mIDH1 inhibitor 1% and 12-LOX inh 25µM*.
Screening CN(c1ccc(C(=O)N2CCOCC2)cc1)S(=O)(=O)c1ccc(Cl)cc1 returned LDHA inh -10, Nrf2 block inconclusive, A549 viability -1%, Nrf2 activator 0%, mIDH1 inhibitor -3% and 12-LOX inh 196%.
`C[C@H]1CN([C@@H](C)CO)C(=O)c2cccc(NC(=O)Nc3ccc(C(F)(F)F)cc3)c2O[C@@H]1CN(C)S(=O)(=O)c1ccc(Cl)cc1` gave LDHA inh 4, Nrf2 block inconclusive, A549 viability inconclusive, Nrf2 activator -5%, mIDH1 inhibitor -4% and 12-LOX inh -23%.
Screening C/C(=N\NC(=S)NCc1ccccc1)c1ccc(Cl)s1 returned LDHA inh -1, Nrf2 block inconclusive, A549 viability 10%, Nrf2 activator 17%, mIDH1 inhibitor 8% and 12-LOX inh inconclusive.
For O=C(Cn1ccc2ccccc21)Nc1ccc2c(c1)OCO2 the results were LDHA inh -36*!, Nrf2 block 19%, A549 viability 3%, Nrf2 activator 0%, mIDH1 inhibitor -8% and 12-LOX inh inconclusive.
`S=c1nc(-c2cc(Cl)ccc2Cl)[nH][nH]1` gave LDHA inh -8, Nrf2 block -6%, A549 viability 3%, Nrf2 activator 2%, mIDH1 inhibitor -11% and 12-LOX inh 10µM*.
N/C(=N/OC(=O)c1ccccc1Cl)c1nonc1N was read as LDHA inh 0, Nrf2 block inconclusive, A549 viability -8%, Nrf2 activator 13µM*, mIDH1 inhibitor -5% and 12-LOX inh -16%.
Screening Cc1ccc(NC(=O)c2cc(C)no2)cc1 returned LDHA inh -3, Nrf2 block inconclusive, A549 viability 1%, Nrf2 activator 3%, mIDH1 inhibitor -5% and 12-LOX inh 3%.
`O=C(CSc1nc2ccccc2nc1N1CCCC1)NCc1ccccc1` gave LDHA inh -1 and 12-LOX inh inconclusive.
For N=c1c2c(ncn1-c1ccccc1)Oc1ccc3ccccc3c1C2c1ccc2c(c1)CCO2 (stereo not drawn) the results were LDHA inh -5, Nrf2 block inconclusive and A549 viability 16µM*.
`COc1ccc(NC(=S)NCCc2c[nH]c3ccccc23)cc1` gave LDHA inh -8, Nrf2 block 4%, A549 viability 8%, Nrf2 activator 0%, mIDH1 inhibitor 7% and 12-LOX inh 50µM*.
